Measured values published in PubChem BioAssay (NCATS).
Inconclusive results are not listed. Activity calls are given as the source filed them. Calls come from the whole dose curve; as a rule, active = well fitted curve in the direction sought with a large enough effect; inconclusive = small, poorly fitted or top-dose-only effect, or another doubt; inactive = no such curve, though single readings can be large; an effect the other way counts as inactive or inconclusive.

Columns and labels:
[1] = Cell Viability - LYMP2-005 (AID 967);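 note: series mostly up to about 92 µM; cells exposed to compound for 24 h at 37 °C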
Procedure, shortened: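 Acute cytotoxicity is scored as a concentration-dependent drop in intracellular ATP in human lymphoblastoid LYMP2-005 cells after 24 h compound treatment. ATP is quantified by luciferase luminescence, and AC50 is derived by Hill-equation modelling.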

[2] = Cell Viability - LYMP2-009 (AID 968);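 note: cells exposed to compound for 24 h at 37 °C; nearly all actives have a fitted effect of over 55% in size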; note: potency is the fitted concentration of half-maximal effect
[3] = Cell Viability - LYMP2-011 (AID 969);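 note: cells exposed to compound for 24 hours; nearly all actives have a fitted effect of over 60% in size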; note: potency is the fitted concentration of half-maximal effect
Procedure, shortened: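 Cells seeded at 2500 per well rest 5 hr before compound addition, then incubate 24 hr at 37 C. CellTiter-Glo reagent is added for 30 min at room temperature before luminescence detection.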

[4] = Cell Viability - LYMP2-013 (AID 970);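 note: cells exposed to compound for 24 h at 37 °C; nearly all actives have a fitted effect of over 55% in size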; note: potency is the fitted concentration of half-maximal effect
Procedure, shortened: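 In complete culture medium, human lymphoblastoid cells were dosed for 24 hr at 37 C, with tetraoctylammonium bromide (6.4pM to 92 uM) as positive control. Viability reflects luciferase-based ATP signal; AC50 derived from concentration-response curves.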

[5] = Cell Viability - LYMP2-015 (AID 971); note: nearly all actives have a fitted effect of over 55% in size; note: potency is the fitted concentration of half-maximal effect
Procedure, shortened: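 AC50 values reflect Hill-model fits of ATP-based luminescence (CellTiter-Glo) from a human lymphoblastoid line, 2500 cells/well, treated 24 hr at 37 C.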

[6] = Cell Viability - LYMP2-017 (AID 972);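 note: cells exposed to compound for 24 hours at 37 °C; nearly all actives have a fitted effect of over 55% in size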; note: potency is the fitted concentration of half-maximal effect
Procedure, shortened: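 In this qHTS format, lymphoblastoid cells in complete medium receive test compound for a day at 37 C before ATP content is quantified by luciferase luminescence. Reported AC50 figures come from standard Hill-equation curve fitting.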

[7] = Cell Viability - LYMP2-019 (AID 973); note: potency is the fitted concentration of half-maximal effect
Procedure, shortened: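 AC50 values come from Hill-equation modelling of qHTS concentration-response curves, where viability is measured as luciferase-based ATP luminescence in the lymphoblastoid line after 24 hr compound exposure in complete culture medium.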

[8] = Cell Viability - LYMP2-021 (AID 974); note: potency is the fitted concentration of half-maximal effect
Procedure, shortened: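 In qHTS format, compounds are tested against 2500 lymphoblastoid cells per well for 24 h; viable cell number is inferred from ATP-driven luciferase light, and Hill-equation fitting yields AC50 values.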

[9] = Cell Viability - LYMP2-023 (AID 975); note: potency is the fitted concentration of half-maximal effect
Procedure, shortened: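 In this qHTS, ATP-based luciferase luminescence (CellTiter-Glo) is quantified in human lymphoblastoid cells after 24 hr compound treatment at 37 C; tetraoctylammonium bromide serves as positive control. Concentration-response curves are Hill-fitted to give AC50.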

[10] = Cell Viability - LYMP2-004 (AID 966); note: nearly all actives have a fitted effect of over 65% in size; note: potency is the fitted concentration of half-maximal effect
Procedure, shortened: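 Viable-cell number estimated from ATP luminescence (CellTiter-Glo) in 2500 human lymphoblastoid cells/well after 24 hr at 37 C with compound. AC50 fitted to the standard Hill equation.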

Measured: Potency

COC(=O)CC#N
inactive: [1] | [2] | [3] | [4] | [5] | [6] | [7] | [8] | [9]

ClC/C=C/CCl
inactive: [1] | [2] | [4] | [5] | [8] | [9]

CCCCC/C=C/C=C/C=O
active: [2] 39.8 µM | [3] 39.8 µM | [4] 50.1 µM | [5] 31.6 µM | [6] 31.6 µM | [7] 50.1 µM | [9] 50.1 µM

CCCCCCC=O
inactive: [10] | [2] | [3] | [4] | [5] | [6] | [7] | [8] | [9]

Clc1ccccn1
inactive: [10] | [2] | [3] | [4] | [5] | [6] | [7] | [8] | [9]

Cc1ccccc1C(N)=O
inactive: [2] | [3] | [4] | [5] | [6] | [7] | [8]

CC1=C(/C=C/C(C)=C/C=C/C(C)=C\C=O)C(C)(C)CCC1
active: [10] 31.6 µM | [2] 50.1 µM | [4] 50.1 µM | [5] 39.8 µM | [6] 50.1 µM | [7] 50.1 µM | [8] 50.1 µM | [9] 50.1 µM

CCC(C)O (centres undefined)
inactive: [1] | [2] | [3] | [4] | [5] | [7] | [8] | [9]

CCCCC(CC)COCC1CO1 (centres undefined)
inactive: [10] | [2] | [4] | [5] | [6] | [7] | [8]

O=C(O)c1cc(Cl)cc(Cl)c1
inactive: [10] | [4] | [5] | [6] | [7] | [8] | [9]

O=C1OC(=O)c2c(Br)c(Br)c(Br)c(Br)c21
inactive: [10] | [2] | [3] | [4] | [5] | [6] | [7] | [8] | [9]

O=C(O)CCSSCCC(=O)O
inactive: [1] | [2] | [3] | [4] | [5] | [7]

C=C(C)C1CC=C(C)C(OC(C)=O)C1 (centres undefined)
inactive: [10] | [3] | [4] | [5] | [7] | [8] | [9]

O=C(O)CNC(=O)c1ccc([N+](=O)[O-])cc1
inactive: [10] | [2] | [3] | [4] | [5] | [6] | [7] | [8] | [9]

OC1CCCC1
inactive: [10] | [2] | [3] | [4] | [5] | [6] | [7] | [9]

Cc1ccc(C)cc1
inactive: [1] | [2] | [3] | [4] | [5] | [6] | [7] | [8] | [9]

CC(=O)Nc1ccc(C)cc1
inactive: [10] | [2] | [3] | [4] | [5] | [6] | [7] | [8] | [9]

COC(=O)c1ccccc1
inactive: [1] | [2] | [3] | [4] | [5] | [7] | [8]

Cc1ccc2oc(=O)ccc2c1
inactive: [10] | [2] | [3] | [4] | [5] | [6] | [7] | [8] | [9]

Nc1nc2ccccc2[nH]1
inactive: [10] | [4] | [5] | [6] | [7] | [9]

O=Nc1ccc(NO)cc1
active: [10] 50.1 µM | [2] 50.1 µM | [4] 50.1 µM | [7] 50.1 µM | [8] 50.1 µM
inactive: [9]

CC1CCC2CC1C2(C)C (centres undefined)
inactive: [1] | [2] | [3] | [4] | [5] | [7] | [8] | [9]

c1ccc2c(c1)Oc1ccccc1S2
inactive: [1] | [2] | [3] | [4] | [5] | [6] | [7] | [8]

O=Cc1ccc(CO)o1
inactive: [1] | [2] | [4] | [5] | [6] | [7] | [8] | [9]

Cc1cccc(C(=O)O)c1
inactive: [10] | [2] | [3] | [4] | [5] | [6] | [7] | [8] | [9]

O=Cc1c(Cl)cccc1Cl
inactive: [10] | [2] | [3] | [4] | [6] | [7] | [8] | [9]

[O-]/[N+](=N\O)c1ccccc1
inactive: [10] | [2] | [3] | [4] | [5] | [6] | [7] | [8] | [9]

CCCCC(C=O)CC (centres undefined)
inactive: [10] | [2] | [3] | [4] | [5] | [6] | [7] | [8]

Cc1cccc2ccccc12
inactive: [10] | [3] | [4] | [5] | [6] | [7] | [8] | [9]

Cc1ccc(Cl)cc1N
inactive: [2] | [3] | [4] | [5] | [6] | [7] | [8] | [9]

COc1ccc(N)c(C)c1
inactive: [10] | [2] | [3] | [4] | [5] | [6] | [7] | [8] | [9]

CC(CCl)OC(C)CCl (centres undefined)
inactive: [1] | [2] | [3] | [4] | [5] | [6] | [7] | [8] | [9]

Nc1ccccc1S(=O)(=O)O
inactive: [10] | [1] | [4] | [5] | [6] | [7] | [8] | [9]

O=C(O)c1ccc(Cl)c(Cl)c1
inactive: [1] | [3] | [4] | [5] | [7] | [8]

CC(C)(O)CCC(C)(C)O
inactive: [10] | [2] | [3] | [4] | [5] | [6] | [7] | [8] | [9]

Nc1c(Cl)cc(Cl)cc1Cl
inactive: [1] | [2] | [3] | [4] | [5] | [6] | [7] | [8]

CC(C)N(C)C
inactive: [10] | [2] | [3] | [4] | [5] | [7] | [8] | [9]

CSCCC=O
inactive: [10] | [3] | [4] | [5] | [7] | [8] | [9]

O=[N+]([O-])c1ccc2nc[nH]c2c1
inactive: [10] | [2] | [3] | [4] | [5] | [6] | [7] | [8] | [9]
